# Experimental data from PMC5540273 (PLoS ONE, 2017).
# System: PAK1
# Conditions: concentration: 1 μM, replicates: in singlicate; n = 1
# 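Note: KINOMEscan kinase panel screen.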
row,SMILES,%Inh [%]
1,FC(F)(F)c1ccc(/C=C/c2cncnc2Nc2ccc3[nH]c(Cc4ccccc4)nc3c2)cc1 [GW709199],4
2,COc1ccc(Nc2nccc(NCCNC(=O)c3cc4ccccc4s3)n2)cc1 [GSK1379896],7
3,Cl.Cl.NCC(NCc1ccc(-c2ccnc3[nH]ccc23)s1)c1ccccc1 (centres unmarked) [GSK1321565],0
4,O=C(Nc1cccc(-c2nn3ncccc3c2-c2ccnc(Nc3ccccc3)n2)c1)c1c(F)cccc1F [GSK198271],24
5,Cn1cc(-c2ccc3c(c2)CCN3C(=O)Cc2cccc(F)c2)c2c(N)ncnc21 [GSK2603358],0
6,Nc1ncc(-c2cccnc2)c2scc(-c3ccc4c(c3)CCN4C(=O)Cc3ccccc3)c12 [GSK683281],18
7,COC(=O)Nc1nc2cc(Oc3ccc(NC(=O)Nc4cc(C(F)(F)F)ccc4F)cn3)ccc2[nH]1.Cl.Cl [GW681170],0
8,CCn1c(-c2nonc2N)nc2c(C#CC(C)(C)O)nc(OC[C@H](N)c3ccccc3)cc21 [GSK943949],0
9,COc1ccc(Nc2nccc(N3CCC(NC(=O)Nc4cccc(OC)c4)C3)n2)cc1 (centres unmarked) [GSK1379742],44
10,O=C(Nc1cccc(Oc2ccc3nc(NC(=O)C4CC4)cn3n2)c1)c1ccccc1C(F)(F)F,8
11,Fc1ccc(-c2ncn(C3CCNCC3)c2-c2ccnc(Oc3ccc(-c4ccccc4)cc3)n2)cc1 [SB-245391],25
12,CC(=O)Nc1nc2cnc(Nc3cc(NC(=O)c4cccc(C5(C#N)CC5)c4Cl)ccc3C)nc2s1,12
13,Clc1ccc(-c2nn3ncccc3c2-c2ccnc(Nc3ccc4c(c3)OCCO4)n2)cc1 [GW829116],0
14,O=C(Nc1ccccc1F)NC1CCN(c2ccnc(Nc3ccc(F)cc3)n2)CC1 [GSK1379800],1
15,c1ccc(-c2cnc3nccnn23)cc1 [AH20685],13
16,COc1cc2c(cc1OCCN1CCNCC1)ncc1c3ccc(C#N)cc3[nH]c21,0

row,SMILES,%Inh [%]
1,COc1cccc(C2=C(Nc3ccc(Cl)c(C(=O)O)c3)C(=O)NC2=O)c1 [SB-390769],30
2,O=C(O)C(F)(F)F.O=C(O)C(F)(F)F.O=c1[nH]ccc2nc(N[C@@H]3CCCNC3)nc(Nc3ccc(S(=O)(=O)N4CCOCC4)cc3)c12 [GSK2177277],99.9
3,COc1cccc(NC(=O)NC2CCN(c3ccnc(Nc4cc(OC)c(OC)c(OC)c4)n3)C2)c1 (centres unmarked) [GSK1379763],0
4,O=c1[nH]cc(-c2ccc(N3CCOCC3)cc2)c2sc(-c3cn[nH]c3)cc12 [GSK2276055],8
5,Nc1ncc(-c2ccc3nccc(-c4ccncc4)c3c2)cc1S(=O)(=O)N1CCOCC1 [GSK1627798],9
6,Cl.c1ccc(-c2ccc3c(Nc4ccc5[nH]ncc5c4)ccnc3c2)nc1 [GW440137],10
7,Cc1ccc(C)c(NC(=O)NC2CCN(c3ccnc(Nc4ccc(F)cc4)n3)C2)c1 (centres unmarked) [GSK1379720],4
8,Cl.Cl.NCC(NC(=O)c1cc(-c2ccccc2)c(-c2ccnc3[nH]ccc23)s1)c1ccccc1 (centres unmarked) [GSK1321561],4
9,Cc1occc1-c1ncc(OC[C@@H](N)Cc2c[nH]c3ccccc23)cc1-c1ccc2[nH]nc(C)c2c1.O=C(O)C(F)(F)F [GSK682037],97.5
10,CN(c1ccc(NC(=O)Nc2cc(C(F)(F)F)ccc2F)cc1)c1ccnc(Nc2ccc(S(N)(=O)=O)cc2)n1 [GW809893],2
11,CC(C)c1nc(-c2cccc(NS(=O)(=O)c3c(F)cccc3F)c2F)c(-c2ccnc(Nc3ccc(N4CCOCC4)nc3)n2)s1 [GSK2008607],27
12,Cc1cccc(Nc2nc(N[C@H]3CCNC3)ncc2C(N)=O)c1.Cl [GSK2197149],38
13,COc1cccc(C(=O)Nc2cccc(Oc3ccc4nc(NC(=O)C5CC5)cn4n3)c2)c1,17
14,Cl.c1ccc(-c2ccc3c(Nc4ccc5[nH]ccc5c4)ccnc3c2)nc1 [GW440138],0
15,CC(=O)N1CCN(c2ccc(Nc3nccc(-c4sc(C(C)C)nc4-c4cccc(NS(=O)(=O)c5cccc(Cl)c5)c4)n3)cn2)CC1 [GSK1660437],72
16,CCn1c(-c2nonc2N)nc2c(C#CC(C)(C)O)ncc(OCCCCN)c21.O=C(O)C(F)(F)F.O=C(O)C(F)(F)F [GSK507274],81
